# Test results as given in PubChem BioAssay AID2596 (National Center for Advancing Translational Sciences (NCATS), 2010).
# Results filed as inconclusive are left out. Values without a mark were called inactive. Calls of active or inactive are those of the source. Calls come from the whole dose curve; as a rule, active = well fitted inhibition curve with a large enough effect; inconclusive = small, poorly fitted or top-dose-only effect, or effect the other way; inactive = flat fitted curve, though single readings scatter.
# Target: Lysosomal acid glucosylceramidase (Homo sapiens) (UniProt P04062)
# Test: qHTS Assay for Inhibitors and Activators of N370S glucocerebrosidase as a Potential Chaperone Treatment of Gaucher Disease: Purified N370S Glucocerebrosidase Cleavage of Glucosylceramide
# Settings: purified N370S GCase; series mostly up to 77.6 µM; activity change, negative = inhibition: at the top concentration
# Excerpt: NIH Chemical Genomics Center [NCGC]
# NIH Molecular Libraries Probe Production Centers Network [MLPCN]
# Assay Submitter (PI): Wei Zheng
# Glucocerebrosidase (GC) catalyzes the hydrolysis of beta-glucocerebroside to glucose and ceramide in lysosomes. Mutations in the glucocerebrosidase gene result in Gaucher disease, an autosomal recessive lysosomal storage disorder. Many of the mutations encountered in patients with Gaucher disease are missense alterations that may cause misfolding, decreased stability and/or mistrafficking of this lysosomal protein. […] These inhibitors include iminosugar analogs and three non-iminosugar inhibitors identified from a previous HTS of 62,000 compounds with the wild type recombinant enzyme. However, the enhancement of enzyme activity by the chaperone action of an enzyme inhibitor must be balanced against the direct inhibition of the enzyme. An enzyme activator could also function as a chaperone by binding to the enzyme and helping to correct its misfolding and mistrafficking. While activators for GC have not yet been identified, they may have better therapeutic potential than inhibitors. Therefore the discovery and development of chemical activators may provide a new strategy for the chaperone therapy.
# We have optimized a new assay using N370S mutant GC derived from the spleen of a Gaucher patient. […] In addition, the MLPCN compound library has expanded, which increases the chance of finding new and better probes.
# This assay characterizes compound activity using purified, mutant enzyme cleavage of the native substrate for the enzyme instead of mutant enzyme from tissue homogenate. Compound activity differences may be due to the absence of endogenous cofactors found in tissue homogenate as well as inherent differences in enzyme stability and catalytic activity using the difference substrates.
# NCGC Assay Protocol Summary:
# This is an enzyme assay using glucosylceramide from soy (Avanti Polar Lipids Catalog #: 131304P) as the substrate and recombinant human glucocerebrosidase as the enzyme preparation. Upon hydrolysis of the substrate, the glucose product can be detected using the Amplex Red Glucose Oxidase Assay Kit (Invitrogen catalog #: A22189). The product of this reaction can be read with a fluorescence plate reader with an excitation at 573 nm and an emission at 610 nm. Data were normalized to the controls for basal activity (without enzyme) and 100% activity (with enzyme). The AC50 values were determined from concentration-response data modeled with the standard Hill equation.
# Assay buffer for enzyme reaction: 50 mM citric acid (titrated with potassium phosphate to pH 5.9), 0.01% Tween-20 (pH 5.9 is an optimal condition for this enzyme assay)
# Assay buffer for Amplex Red reaction: Tris-HCl, pH 7.5
# 1536-well assay protocol for the glucocerebrosidase assay:
# (1) Add 2 ul/well glucocerebrosidase enzyme solution (5 nM final)
# (2) Add 23 nL compounds in DMSO solution. The final titration was 0.7 nM to 77 uM.
# (3) Add 1 ul of glucosylceramide solution (50 uM final)
# (4) Incubate at 37C for 40 min
# (5) Add 2 ul tris-HCl buffer with Amplex Red reagents
# (6) Incubate 45 min at room temperature.
# (7) Detect the assay plate in a ViewLux plate reader (PerkinElmer) with Ex=573 nm and Em=610nm.
# Keywords: Glucocerebrosidase, beta-glucosidase, Gaucher Disease, pharmacological chaperone, chaperone therapy, high throughput screening, glucocerebrosidase inhibitor, MLSMR, MLSCN, NIH Roadmap, qHTS and NCGC
# Chain of Lysosomal acid glucosylceramidase (Homo sapiens) (P04062 whole entry N409S): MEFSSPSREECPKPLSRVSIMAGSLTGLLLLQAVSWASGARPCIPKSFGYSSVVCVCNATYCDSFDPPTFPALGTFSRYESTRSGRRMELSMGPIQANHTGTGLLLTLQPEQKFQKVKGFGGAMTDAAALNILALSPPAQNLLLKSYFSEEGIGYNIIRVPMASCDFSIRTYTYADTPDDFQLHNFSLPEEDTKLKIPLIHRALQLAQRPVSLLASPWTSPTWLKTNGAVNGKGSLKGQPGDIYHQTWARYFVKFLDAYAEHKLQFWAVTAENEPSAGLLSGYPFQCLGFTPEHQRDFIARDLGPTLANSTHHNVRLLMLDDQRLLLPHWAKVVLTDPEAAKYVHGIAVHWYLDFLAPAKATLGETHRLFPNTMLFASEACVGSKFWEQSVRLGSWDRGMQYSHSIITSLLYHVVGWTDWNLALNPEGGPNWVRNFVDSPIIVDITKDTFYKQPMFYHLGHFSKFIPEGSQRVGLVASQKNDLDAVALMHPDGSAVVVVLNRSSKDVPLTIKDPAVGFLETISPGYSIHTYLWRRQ
Structure (SMILES),"activity change, negative = inhibition",Potency
Cc1cc(C)n2ncc(C(=O)Nc3cccc(O)c3)c2n1,-3.54%,–
Cc1cc(C)cc(N(CC(=O)NC2CCC(C)CC2)S(=O)(=O)c2c(C)[nH]c(=O)[nH]c2=O)c1 (stereo not given),–,35.5 µM (active)
O=S(=O)(c1ccc(Cl)cc1)N1CCN(c2nc(-c3cccc(Br)c3)nc3ccccc23)CC1,6.57%,–
N=c1c2c(-c3ccccc3)c(-c3ccccc3)n(Cc3ccco3)c2ncn1CCCn1ccnc1,-8.82%,–
Cc1cc(C)n2ncc(C(=O)Nc3ccc(Cl)c(Cl)c3)c2n1,13.9%,–
COc1cc(OC)c2c(N)c(C#N)c(C(F)(F)C(F)(F)F)nc2c1,8.65%,–
CCOc1ccc(N(CC(=O)Nc2ccc(C)cc2)S(=O)(=O)c2c(C)[nH]c(=O)[nH]c2=O)cc1,-20.8%,–
Cc1cc(C)cc(N(CC(=O)NC2CCCCCC2)S(=O)(=O)c2c(C)[nH]c(=O)[nH]c2=O)c1,–,14.1 µM (active)
CC1(C)CC(=O)C2=C(C1)c1c(ccc3ccccc13)NC2c1ccc(Br)o1 (stereo not given),13.7%,–
CCC(=O)OCCNc1nc(-c2ccccc2)nc2ccccc12,6.09%,–
Cc1cccc(/C=N/NC(=O)NC23CC4CC(CC(C4)C2)C3)n1,-1.18%,–
Nc1nc(-c2ccccc2)c(N=Nc2ccc(Cl)cc2)s1,-9.16%,–
c1ccc2c(NCC3CCCO3)nc(N3CCOCC3)nc2c1 (stereo not given),-8.4%,–
COc1cccc(S(=O)(=O)N2CCN(c3nc(-c4cccs4)nc4ccccc34)CC2)c1,6.72%,–
O=S(=O)(c1ccc(Cl)cc1)N1CCN(c2nc(-c3ccc(Cl)cc3)nc3ccccc23)CC1,20%,–
S=C(NCCCc1cnc[nH]1)NCCCN(Cc1ccc(Cl)c(Cl)c1)c1ccc(Br)cn1,–,44.7 µM (active)
COc1ccc(N(CC(=O)NC2CCCCC2)S(=O)(=O)c2c(C)[nH]c(=O)[nH]c2=O)cc1,-12.7%,–
O=S(=O)(c1ccc2c(c1)OCCO2)N1CCN(c2nc(-c3ccccc3)nc3ccccc23)CC1,7.83%,–
N#Cc1ccc(S(=O)(=O)N2CCN(c3nc(-c4cccs4)nc4ccccc34)CC2)cc1,-5.08%,–
O=S(=O)(Cc1ccccc1)N1CCN(c2nc(-c3cccs3)nc3ccccc23)CC1,-0.322%,–

Structure (SMILES),"activity change, negative = inhibition",Potency
c1ccc(CNc2nc(-c3cccs3)nc3ccccc23)cc1,-24.4%,–
O=S(=O)(c1ccccc1C(F)(F)F)N1CCN(c2nc(-c3cccs3)nc3ccccc23)CC1,4.16%,–
Cc1ccc(S(=O)(=O)N2CCN(c3nc(-c4cccs4)nc4ccccc34)CC2)cc1,–,inactive
O=S(=O)(c1cccc(C(F)(F)F)c1)N1CCN(c2nc(-c3cccs3)nc3cc(Cl)ccc23)CC1,6.21%,–
CSc1ccc(NC(=O)Nc2cc(C)ccn2)cc1,-12.3%,–
CCC(C)c1ccc(NC(=O)c2cnn3c(C(F)F)cc(C)nc23)cc1 (stereo not given),-16.7%,–
Cc1ccccc1S(=O)(=O)N1CCN(c2nc(-c3cccs3)nc3ccccc23)CC1,20%,–
O=S(=O)(c1ccccc1)N1CCN(c2nc(-c3ccc(F)cc3)nc3cc(Cl)ccc23)CC1,12.6%,–
O=S(=O)(c1ccc(Cl)cc1)N1CCN(c2nc(-c3ccc(F)cc3)nc3cc(Cl)ccc23)CC1,16.7%,–
CC(C)(C)c1ccc(S(=O)(=O)N2CCN(c3nc(-c4cccs4)nc4ccccc34)CC2)cc1,15.3%,–
CC(C)(C)C(=O)OCCNc1nc(-c2ccccc2)nc2ccccc12,–,39.8 µM (active)
Cc1ccccc1-c1nccc(NCc2cccs2)n1,10.1%,–
COc1ccc(S(=O)(=O)N2CCN(c3nc(-c4cccs4)nc4ccccc34)CC2)cc1,2.55%,–
O=C(Nc1cc(Br)ccc1O)c1cnn2c(C(F)F)cc(C3CC3)nc12,-28.3%,–
COc1ccccc1NC(=O)COc1ccccc1C(=O)Nc1ccccc1,-31%,–
NS(=O)(=O)c1ccc(S(=O)(=O)N2CCN(c3nc(-c4cccs4)nc4ccccc34)CC2)cc1,-13.7%,–
O=S(=O)(c1ccc(Cl)cc1)N1CCN(c2nc(Nc3cc(Cl)ccc3O)nc3ccccc23)CC1,–,14.1 µM (active)
COc1ccc(-c2nc(N3CCN(S(=O)(=O)c4ccccc4)CC3)c3ccccc3n2)cc1,18.5%,–
COc1ccc(-c2nc(N3CCN(S(=O)(=O)c4ccc(F)cc4)CC3)c3ccccc3n2)cc1,14.6%,–
COc1ccccc1C(=O)COC(=O)c1ccccc1OCC(=O)Nc1ccc(SC(F)F)cc1,-9.62%,–
